Assay outcomes (PubChem)
BJeLR viab HTS: lowers viability of BJeLR cells; 0.64% of 30,000 active; viability loss activity score, % (concentration not given with the values); BJeLR fibroblasts viability, CellTiterGlo ATP luminescence, 48 h; HRASV12, hTERT and SV40 LT/ST transformed; in the data active means viability loss activity score above about 50%;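 further: higher score means fewer live cells and less ATP luminescence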
A1 inhib: A1 inhibition. MEF A1-2A-BIM cells, caspase-Glo luminescence, 3 h; percent of clofoctol signal, DMSO as zero. caspase activation, % (no concentration beside the values). 0.51% of 21,000 active. AID 2241;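 active means most replicate scores above 10, or exactly half above 10 with mean activity above 10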;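 further: effector caspase 3 and 7 activity cleaving a DEVD luciferin substrate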
Each line names hits and unclear results; the compound was inactive in the other large screens. Most compounds without a hit are left out; they make up all but 0.9% or so of the library.

CC(=O)O[C@H]1C[C@H](O[C@H]2[C@@H](O)C[C@H](O[C@H]3[C@@H](O)C[C@H](O[C@H]4CC[C@@]5(C)C(CCC6C5C[C@@H](O)[C@]5(C)[C@@H](C7=CC(=O)OC7)CC[C@]65O)C4)O[C@@H]3C)O[C@@H]2C)O[C@H](C)[C@H]1O[C@@H]1O[C@H](CO)[C@@H](O)[C@H](O)[C@H]1O (stereo partly drawn)	BJeLR viab HTS 109
CC(Cc1c[nH]c2ccccc12)N(Cc1ccccc1)Cc1ccccc1 (stereo not drawn)	none (no result: A1 inhib)
CO[C@H]1[C@H](O)[C@H](O[C@H]2CC[C@]3(C)C4CC[C@]5(C)[C@H](C6=CC(=O)OC6)CC[C@]5(O)C4CC[C@@H]3C2)O[C@@H](C)[C@@H]1O[C@@H]1O[C@H](CO[C@@H]2O[C@H](CO)[C@@H](O)[C@H](O)[C@H]2O)[C@@H](O)[C@H](O)[C@H]1O (stereo partly drawn)	BJeLR viab HTS 100
O=C(O)C1C2CC3CC(C2)CC1(n1ncc(N2CCOCC2)c(Cl)c1=O)C3 (stereo not drawn)	none
Cc1cc(OCC(=O)N(C)C)c2c3c(c(=O)oc2c1)CCCC3	none
COC1CC(OC2C(C)OC(OC3C(C)OC(OC4C(C)OC(O[C@H]5CC[C@@]6(C)C(=CC[C@]7(O)C6CC(OC(=O)c6ccccc6)[C@@]6(C)[C@]7(O)CC[C@@]6(O)C(C)=O)C5)CC4OC)CC3OC)CC2OC)OC(C)C1O (stereo partly drawn)	BJeLR viab HTS 75
O=c1c2ccccc2[nH]c(=S)n1-c1cc(C(F)(F)F)cc(C(F)(F)F)c1	none
COc1ccc(/C=C/C(=O)C2C(=O)NC34CCCCC3C2c2ccccc2O4)c(OC)c1OC (stereo not drawn)	none (no result: A1 inhib)
CCC(C)[C@H]1O[C@]2(C=C[C@@H]1C)C[C@@H]1C[C@@H](C/C=C(\C)[C@@H](OC3C[C@H](OC)C(O[C@H]4C[C@H](OC)[C@@H](O)[C@H](C)O4)[C@H](C)O3)[C@@H](C)/C=C/C=C3\CO[C@@H]4[C@H](O)C(C)=C[C@@H](C(=O)O1)[C@]34O)O2 (stereo partly drawn)	none
COc1ccc(C(=O)O[C@H]2CC[C@@]3(C)[C@@H]4CC[C@H]5[C@]6(O)C[C@H](O)[C@@]7(O)[C@@H](CN8C[C@@H](C)CC[C@H]8[C@@]7(C)O)[C@]6(O)C[C@@]53O[C@]24O)cc1OC	none
C=C1C(=O)O[C@@H]2/C=C(/C)CC/C=C(/C)C[C@@H](OC(=O)/C(=C/CO)CO)C12 (stereo partly drawn)	none
CSc1ncccc1C1=N/C(=C\N(C)C)C(=O)O1	none
COc1ccc2c3c1O[C@H]1[C@@H](O)CC=C4[C@@H](C2)N(C)CC[C@]431	none
N#Cc1cc2c(nc1SCc1ccccc1Br)C1CCN2CC1	none (no result: A1 inhib)
CO[C@H]1[C@H](O)[C@@H](O[C@H]2CC[C@]3(C=O)C4CC[C@]5(C)[C@@H](C6=CC(=O)OC6)CC[C@]5(O)C4CC[C@@H]3C2)O[C@@H](C)[C@@H]1O (stereo partly drawn)	BJeLR viab HTS 133
CO[C@@H]1[C@H](O)[C@@H](O[C@@H]2C[C@H]3CC[C@@H]4C(CC[C@]5(C)[C@@H](C6=CC(=O)OC6)CC[C@]45O)[C@@]3(C)[C@H](O)C2)O[C@H](C)[C@@H]1O[C@@H]1O[C@H](CO)[C@@H](O)[C@H](O)[C@H]1O (stereo partly drawn)	BJeLR viab HTS 111
O=c1c2ccccc2[nH]c(=S)n1-c1ccc(Cl)c(Cl)c1	none
CC(=O)NCC1CCCN2CCCCC12 (stereo not drawn)	none
COc1ccc2c(c1OC)C(=O)O[C@@H]2[C@@H]1c2cc3c(cc2CCN1C)OCO3	none
O=C1CCCC2C3CC(CN12)[C@@H]1CCCCN1C3 (stereo partly drawn)	none
COc1cc2c(cc1O)C1Cc3ccc(OC)c(O)c3CN1CC2 (stereo not drawn)	none
